Records with an inconclusive call do not appear. A call without a number means that no potency is given here. More than one record can exist for a structure, and the calls need not agree. Calls of active or inactive are those of the source. Calls follow the shape of the full dose curve. Non-standard residues stand in square brackets, D forms with d. Residues, ends and D or L forms follow the SMILES beside them. pGlu = O=C1CC[C@@H](C(=O)O)N1
Target: Acetylcholinesterase (Homo sapiens) (UniProt P22303)
Assay: Acetylcholinesterase (AChE) small molecule antagonists: fluorescence cell-based qHTS assay (AID 1347398); also: nearly all actives have a fitted effect of over 50% in size; also: potency is read from the fitted curve at half-maximal effect
Settings: SH-SY5Y cells; Potency: AChE activity; outcome: AChE activity; series mostly up to 115 µM
How it was run: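 Endogenous acetylcholinesterase of SH-SY5Y neuroblastoma cells is measured in situ. After overnight attachment and 30 min compound exposure, cells receive acetylthiocholine and Thiolite Green; fluorescence is read after 40 min at room temperature.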

Acetylcholinesterase (Homo sapiens), sequence (P22303 whole entry, looked up): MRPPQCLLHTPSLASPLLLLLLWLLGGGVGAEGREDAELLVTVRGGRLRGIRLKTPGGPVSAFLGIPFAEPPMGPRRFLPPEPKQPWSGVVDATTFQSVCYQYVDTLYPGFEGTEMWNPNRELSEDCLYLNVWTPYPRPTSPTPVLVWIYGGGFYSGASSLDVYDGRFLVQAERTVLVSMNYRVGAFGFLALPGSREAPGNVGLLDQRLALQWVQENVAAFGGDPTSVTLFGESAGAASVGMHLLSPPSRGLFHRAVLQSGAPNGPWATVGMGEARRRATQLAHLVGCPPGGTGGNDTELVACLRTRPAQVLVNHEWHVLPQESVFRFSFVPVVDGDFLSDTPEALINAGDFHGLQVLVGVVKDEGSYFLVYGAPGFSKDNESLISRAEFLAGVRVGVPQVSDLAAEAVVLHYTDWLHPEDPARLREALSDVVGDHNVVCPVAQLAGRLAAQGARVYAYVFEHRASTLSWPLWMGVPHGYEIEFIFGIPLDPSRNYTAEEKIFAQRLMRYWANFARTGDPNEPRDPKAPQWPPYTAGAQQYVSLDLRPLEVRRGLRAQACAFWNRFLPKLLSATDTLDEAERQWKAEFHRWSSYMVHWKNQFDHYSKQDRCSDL

For `NC(=O)c1cn(Cc2c(F)cccc2F)nn1`, which Potency is on record?
Its Potency is “inactive”.

For `CC1=C(C(=O)OC(C)C)C(c2cccc([N+](=O)[O-])c2)C(C(=O)OC2CN(C(c3ccccc3)c3ccccc3)C2)=C(N)N1` (centres undefined), which Potency is on record?
Its Potency is “inactive”.

`Cc1cccc(C(=O)O)c1` was tested. Which Potency did it give?
The Potency was “inactive”.

How did the Potency turn out when `Cc1ccc(C(=O)O)cc1[N+](=O)[O-]` was run?
Its Potency is “inactive”.

How did the Potency turn out when `C#Cc1ccc(-c2ccccc2F)cc1` was run?
The Potency was “inactive”.

`CC1=CCC(C(C)C)=CC1` was tested. Which Potency did it give?
Its Potency is “inactive”.

`CCN(Cc1c(F)cccc1Cl)c1c([N+](=O)[O-])cc(C(F)(F)F)cc1[N+](=O)[O-]` was tested. Which Potency did it give?
The Potency was “inactive”.

`Oc1ccc(OCc2ccccc2)cc1` was tested. Which Potency did it give?
The Potency was “inactive”.

With `CC(C)(C)NCC(O)COc1ccccc1OCC1CCCO1` (centres undefined) as the compound, how does the Potency read?
The Potency was “inactive”.

With `OCC(CO)(CO)COCC(CO)(CO)CO` as the compound, how does the Potency read?
The Potency was “inactive”.

With `CN(CCOc1ccc(CC2SC(=O)NC2=O)cc1)c1ccccn1` (centres undefined) as the compound, how does the Potency read?
The Potency was “inactive”.

How did the Potency turn out when `CCCCCCCCCC(=O)OCC` was run?
The Potency was “inactive”.

For `Nc1ncnc2nc[nH]c12`, which Potency is on record?
The Potency was “inactive”.

`COC(=O)c1ccc(C(=O)O)cc1` was tested. Which Potency did it give?
Its Potency is “inactive”.

For `C=CC(=O)OCCCCCC`, which Potency is on record?
The Potency was “inactive”.

How did the Potency turn out when `CCCCN(CCCC)CCCC` was run?
Its Potency is “inactive”.

Which Potency does the source give for `CCOC(=O)[C@H](CCc1ccccc1)N[C@@H](C)C(=O)N(CC(=O)O)C1Cc2ccccc2C1` here?
The Potency was “inactive”.

How did the Potency turn out when `CC(C)Cc1nccs1` was run?
The Potency was “inactive”.

`CO[C@@H]1[C@@H](OC)[C@H](C)[C@@](O)(CC(=O)O)O[C@H]1[C@H](C)[C@H]1O[C@@]2(CC[C@@](C)([C@H]3CC[C@@](C)([C@@H]4O[C@@H]([C@H]5O[C@](C)(O)[C@H](C)C[C@@H]5C)C[C@@H]4OC4C[C@H](OC)[C@@H](OC)[C@H](C)O4)O3)O2)C[C@H](O)[C@H]1C` (some centres undefined) was tested. Which Potency did it give?
Its Potency is “inactive”.

For `CC(C)=CCl`, which Potency is on record?
The Potency was 22.7 µM (active) and inactive.

For `CN(C)/N=N/c1nc[nH]c1C(N)=O`, which Potency is on record?
The Potency was “inactive”.

With `CCCCC/C=C/CC(=O)OC` as the compound, how does the Potency read?
The Potency was “inactive”.

For `CCN1CCc2nc(N)oc2CC1`, which Potency is on record?
The Potency was “inactive”.

How did the Potency turn out when `CC(C)=CC1CC(C)CCO1` (centres undefined) was run?
Its Potency is “inactive”.

Target: Acetylcholinesterase (Homo sapiens) (UniProt P22303)
Assay: Acetylcholinesterase (AChE) small molecule antagonists: enzyme-based qHTS assay with human liver microsomes (AID 1347399); also: nearly all actives have a fitted effect of over 60% in size
Settings: Potency: qHTS inhibition; outcome: qHTS inhibition; series mostly up to 115 µM
How it was run: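 Recombinant human AChE (50 mU/mL in the enzyme mix) and human liver microsomes (0.25 mg/mL final) were preincubated with compound and NADPH (0.25 mg/mL final) for 30 min at 37 C. Acetylthiocholine/DTNB was then added; thiocholine was read colorimetrically after 10 min at room temperature.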

`O=C1C(N(CO)C(=O)NCO)N(CO)C(=O)N1CO` (centres undefined) was tested. Which Potency did it give?
Its Potency is “inactive”.

Which Potency does the source give for `O=C1Nc2ccccc2C1(c1ccc(O)cc1)c1ccc(O)cc1` here?
The Potency was “inactive”.

With `Nc1ncnc(Nc2ccccc2)n1` as the compound, how does the Potency read?
The Potency was “inactive”.

With `Cc1cc(C)c(/C=C2\C(=O)Nc3ccccc32)[nH]1` as the compound, how does the Potency read?
The Potency was “inactive”.

How did the Potency turn out when `O=C(O)c1ccc(-n2nc(-c3ccccc3O)nc2-c2ccccc2O)cc1` was run?
Its Potency is “inactive”.

`CC1CCCC(=O)C1=O` (centres undefined) was tested. Which Potency did it give?
The Potency was “inactive”.

For `COc1ccccc1C=O`, which Potency is on record?
The Potency was “inactive”.

`O=S(=O)(O)c1ccc(Cl)cc1` was tested. Which Potency did it give?
Its Potency is “inactive”.

How did the Potency turn out when `CC1(C)Cc2cccc(N)c2O1` was run?
The Potency was “inactive”.

Which Potency does the source give for `C=C[C@@H](C)CCC=C(C)C` here?
Its Potency is “inactive”.

How did the Potency turn out when `C[C@]12CC[C@@H]3c4ccc(O)cc4CC[C@H]3[C@@H]1CC[C@@H]2OC(=O)CCC1CCCC1` was run?
Its Potency is “inactive”.

`CC(C)c1ccc2c(C(C)C)cc(C(C)C)c(S(=O)(=O)O)c2c1` was tested. Which Potency did it give?
The Potency was “inactive”.

`CCNC(=O)[C@@H]1CCCN1C(=O)[C@H](CCCN=C(N)N)NC(=O)[C@H](CC(C)C)NC(=O)CNC(=O)[C@H](Cc1ccc(O)cc1)NC(=O)[C@H](CO)NC(=O)[C@H](Cc1c[nH]c2ccccc12)NC(=O)[C@H](Cc1cnc[nH]1)NC(=O)[C@@H]1CCC(=O)N1` ([pGlu]HWSYGLRP-NHEt) was tested. Which Potency did it give?
Its Potency is “inactive”.

With `O=[N+]([O-])c1cccc(Cl)c1` as the compound, how does the Potency read?
The Potency was “inactive”.

`COC(=O)CCCCC(=O)O` was tested. Which Potency did it give?
The Potency was “inactive”.

`CC(C)c1cc2c(cc1S(=O)(=O)O)[C@@]1(C)CCC[C@@](C)(C(=O)O)[C@@H]1CC2` was tested. Which Potency did it give?
The Potency was “inactive”.

With `NC(=O)c1cn(Cc2c(F)cccc2F)nn1` as the compound, how does the Potency read?
The Potency was “inactive”.

Which Potency does the source give for `CC1=C(C(=O)OC(C)C)C(c2cccc([N+](=O)[O-])c2)C(C(=O)OC2CN(C(c3ccccc3)c3ccccc3)C2)=C(N)N1` (centres undefined) here?
The Potency was “inactive”.

With `Cc1cccc(C(=O)O)c1` as the compound, how does the Potency read?
Its Potency is “inactive”.

How did the Potency turn out when `Cc1ccc(C(=O)O)cc1[N+](=O)[O-]` was run?
Its Potency is “inactive”.

For `C#Cc1ccc(-c2ccccc2F)cc1`, which Potency is on record?
Its Potency is “inactive”.

With `CC1=CCC(C(C)C)=CC1` as the compound, how does the Potency read?
The Potency was “inactive”.

With `CCN(Cc1c(F)cccc1Cl)c1c([N+](=O)[O-])cc(C(F)(F)F)cc1[N+](=O)[O-]` as the compound, how does the Potency read?
Its Potency is “inactive”.

With `Oc1ccc(OCc2ccccc2)cc1` as the compound, how does the Potency read?
The Potency was “inactive”.

`CC(C)(C)NCC(O)COc1ccccc1OCC1CCCO1` (centres undefined) was tested. Which Potency did it give?
The Potency was “inactive”.

`OCC(CO)(CO)COCC(CO)(CO)CO` was tested. Which Potency did it give?
The Potency was “inactive”.

With `CN(CCOc1ccc(CC2SC(=O)NC2=O)cc1)c1ccccn1` (centres undefined) as the compound, how does the Potency read?
The Potency was “inactive”.

How did the Potency turn out when `CCCCCCCCCC(=O)OCC` was run?
Its Potency is “inactive”.

`Nc1ncnc2nc[nH]c12` was tested. Which Potency did it give?
Its Potency is “inactive”.

For `COC(=O)c1ccc(C(=O)O)cc1`, which Potency is on record?
Its Potency is “inactive”.

For `C=CC(=O)OCCCCCC`, which Potency is on record?
The Potency was “inactive”.

`CCCCN(CCCC)CCCC` was tested. Which Potency did it give?
Its Potency is “inactive”.

For `CCOC(=O)[C@H](CCc1ccccc1)N[C@@H](C)C(=O)N(CC(=O)O)C1Cc2ccccc2C1`, which Potency is on record?
The Potency was “inactive”.

How did the Potency turn out when `CC(C)Cc1nccs1` was run?
Its Potency is “inactive”.

How did the Potency turn out when `CO[C@@H]1[C@@H](OC)[C@H](C)[C@@](O)(CC(=O)O)O[C@H]1[C@H](C)[C@H]1O[C@@]2(CC[C@@](C)([C@H]3CC[C@@](C)([C@@H]4O[C@@H]([C@H]5O[C@](C)(O)[C@H](C)C[C@@H]5C)C[C@@H]4OC4C[C@H](OC)[C@@H](OC)[C@H](C)O4)O3)O2)C[C@H](O)[C@H]1C` (some centres undefined) was run?
Its Potency is “inactive”.

For `CC(C)=CCl`, which Potency is on record?
Its Potency is “inactive”.

How did the Potency turn out when `CN(C)/N=N/c1nc[nH]c1C(N)=O` was run?
The Potency was “inactive”.

`CCCCC/C=C/CC(=O)OC` was tested. Which Potency did it give?
Its Potency is “inactive”.

`CCN1CCc2nc(N)oc2CC1` was tested. Which Potency did it give?
The Potency was “inactive”.

How did the Potency turn out when `CC(C)=CC1CC(C)CCO1` (centres undefined) was run?
Its Potency is “inactive”.
